Source: PubChem BioAssay AID1159580 (chemical genetic matrix, 2015)
“And” between values parts separate entries of the source, which are not always exact repeats. Equal entries are not always repeated. Hit rate of the full screen: of about 5,500 compounds, about 2,000 (36%) were called active. Roughly 18% stayed inconclusive and do not appear here. No stated cut-off is given here; in the data, active means normalized growth mostly below about 0.91 (no sharp cut-off); inconclusive means no clear call, values can overlap the other calls; inactive means mostly above about 0.92. Some of the results follow.

Assay: chemical genetic growth profiling, strain panel (AID 1159580);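 further: tested at 20 µM; growth read once vehicle control cultures reached saturation at 30 °C; 1 = growth at the plate median or of vehicle wells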
Conditions: S. cerevisiae deletion strains, growth OD

Measured: normalized growth

CC(C)(C)NC[C@@H](O)COc1nsnc1N1CCOCC1
inactive: locus YAL021C, strain ccr4, stronger effect = lower value 1.02 | locus YAL026C, strain drs2, stronger effect = lower value 1.01 | locus YAL030W, strain snc1, stronger effect = lower value 1.02 | locus YBL061C, strain skt5, stronger effect = lower value 1.01 | locus YBR009C, strain hhf1, stronger effect = lower value 1.01 | locus YBR021W, strain FUR4, stronger effect = lower value 1 | locus YBR023C, strain chs3, stronger effect = lower value 1 | locus YBR171W, strain sec66, stronger effect = lower value 1.03 | locus YBR229C, strain ROT2, stronger effect = lower value 0.977 | locus YBR231C, strain swc5, stronger effect = lower value 1.02 | locus YBR279W, strain paf1, stronger effect = lower value 1.01 | locus YCL011C, strain gbp2, stronger effect = lower value 1.02 | locus YCL016C, strain dcc1, stronger effect = lower value 1.01 | locus YCL029C, strain bik1, stronger effect = lower value 0.978 | locus YCL069W, strain vba3, stronger effect = lower value 1.01 | locus YCR088W, strain abp1, stronger effect = lower value 1.02 | locus YDL005C, strain med2, stronger effect = lower value 1.02 | locus YDL035C, strain GPR1, stronger effect = lower value 1.02 | locus YDL040C, strain nat1, stronger effect = lower value 1.01 | locus YDL074C, strain BRE1, stronger effect = lower value 0.985 | locus YDL101C, strain DUN1, stronger effect = lower value 0.99 | locus YDL185W, strain tfp1, stronger effect = lower value 0.977 | locus YDL192W, strain arf1, stronger effect = lower value 0.994 | locus YDR001C, strain nth1, stronger effect = lower value 1.01 | locus YDR069C, strain doa4, stronger effect = lower value 1.01 | locus YDR101C, strain arx1, stronger effect = lower value 0.95 | locus YDR137W, strain rgp1, stronger effect = lower value 1.02 | locus YDR150W, strain NUM1, stronger effect = lower value 0.99 | locus YDR159W, strain sac3, stronger effect = lower value 1 | locus YDR162C, strain NBP2, stronger effect = lower value 1.02 | locus YDR195W, strain ref2 1.03 | locus YDR297W, strain sur2, stronger effect = lower value 1.02 | locus YDR318W, strain mcm21, stronger effect = lower value 1 | locus YDR334W, strain swr1, stronger effect = lower value 1.02 | locus YDR335W, strain msn5, stronger effect = lower value 1.02 | locus YDR388W, stronger effect = lower value 0.99 | locus YDR392W, strain spt3, stronger effect = lower value 0.973 | locus YDR502C, strain sam2, stronger effect = lower value 0.994 | locus YEL003W, strain gim4, stronger effect = lower value 1.02 | locus YEL037C, strain rad23, stronger effect = lower value 1.01 | locus YEL061C, strain CIN8 (second series), stronger effect = lower value 1.02 | locus YEL061C, strain CIN8, stronger effect = lower value 0.996 | locus YER015W, strain faa2, stronger effect = lower value 1 | locus YER016W, strain bim1, stronger effect = lower value 0.994 | locus YER110C, stronger effect = lower value 0.974 | locus YER111C, strain swi4, stronger effect = lower value 1.02 | locus YER155C, strain BEM2 (second series), stronger effect = lower value 1.01 | locus YER155C, strain BEM2, stronger effect = lower value 0.987 | locus YER167W, strain BCK2, stronger effect = lower value 0.986 | locus YFR010W, strain ubp6, stronger effect = lower value 1.02 | locus YGL078C, strain dbp3, stronger effect = lower value 1 | locus YGL086W, strain mad1, stronger effect = lower value 0.966 | locus YGL167C, strain pmr1, stronger effect = lower value 1.02 | locus YGL173C, strain kem1, stronger effect = lower value 1.02 | locus YGL227W, strain vid30, stronger effect = lower value 1.01 | locus YGL240W, strain doc1, stronger effect = lower value 1.02 | locus YGL248W, strain PDE1, stronger effect = lower value 1 | locus YGL253W, strain hxk2, stronger effect = lower value 1.02 | locus YGR078C, strain PAC10, stronger effect = lower value 1 | locus YGR135W, strain pre9, stronger effect = lower value 1 | locus YGR252W, strain gcn5, stronger effect = lower value 1.08 | locus YHR013C, strain ard1, stronger effect = lower value 1.02 | locus YHR027C, strain rpn1, stronger effect = lower value 1.01 | locus YHR030C, strain SLT2, stronger effect = lower value 0.997 and 0.975 | locus YHR079C, strain IRE1 (second series), stronger effect = lower value 0.983 | locus YHR079C, strain IRE1, stronger effect = lower value 0.973 | locus YHR094C, strain hxt1, stronger effect = lower value 0.974 | locus YHR129C, strain ARP1, stronger effect = lower value 1 | locus YHR142W, strain chs7, stronger effect = lower value 1.03 | locus YHR200W, strain rpn10, stronger effect = lower value 1 | locus YIL066C, strain RNR3, stronger effect = lower value 0.985 | locus YIL073C, strain SPO22, stronger effect = lower value 1.01 | locus YIL125W, strain kgd1, stronger effect = lower value 0.981 | locus YIR030C, strain dcg1, stronger effect = lower value 1 | locus YJL092W, strain hpr5, stronger effect = lower value 1.01 | locus YJL095W, strain BCK1 (second series), stronger effect = lower value 1.02 | locus YJL095W, strain BCK1, stronger effect = lower value 1.01 and 0.975 | locus YJL115W, strain asf1, stronger effect = lower value 1.01 | locus YJL129C, strain trk1, stronger effect = lower value 1.02 | locus YJL134W, strain LCB3, stronger effect = lower value 0.985 | locus YJL154C, strain vps35, stronger effect = lower value 1.02 | locus YJL164C, strain tpk1, stronger effect = lower value 1.01 | locus YJL166W, strain qcr8, stronger effect = lower value 1.01 | locus YJL168C, strain set2, stronger effect = lower value 0.984 | locus YJL187C, strain SWE1 (second series), stronger effect = lower value 0.99 | locus YJL187C, strain SWE1, stronger effect = lower value 1.02 | locus YJR043C, strain POL32, stronger effect = lower value 1.03 | locus YJR066W, strain TOR1, stronger effect = lower value 0.929
